Assay results taken from PubChem BioAssay AID1159580 (chemical genetic matrix, 2015).
Hit rate of the full screen: of about 5,500 compounds, about 2,000 (36%) were called active. Another 18% or so got no clear call; they are omitted. Cut-off read from the data, not from the text of the source: active = normalized growth mostly below about 0.91 (no sharp cut-off); inconclusive = no clear call, values can overlap the other calls; inactive = mostly above about 0.92. Some of the results follow.

Test: chemical genetic growth profiling, strain panel (AID 1159580);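 note: tested at 20 µM; growth read once vehicle control cultures reached saturation at 30 °C; 1 = growth at the plate median or of vehicle wells; lower values mean less growth of the strain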
Settings: growth OD

Measured: normalized growth

CCC(c1ccc(O)cc1)C(CC)c1ccc(O)cc1 (stereo not drawn)
inactive: S. cerevisiae deletion strains, locus YJR075W, strain HOC1, stronger effect = lower value 1.01 | S. cerevisiae deletion strains, locus YKL068W, stronger effect = lower value 0.99 | S. cerevisiae deletion strains, locus YKL085W, strain MDH1 (second series), stronger effect = lower value 0.984 | S. cerevisiae deletion strains, locus YKL085W, strain MDH1, stronger effect = lower value 0.984 | S. cerevisiae deletion strains, locus YKL160W, strain elf1, stronger effect = lower value 0.928 | S. cerevisiae deletion strains, locus YKL190W, strain CNB1, stronger effect = lower value 0.994 | S. cerevisiae deletion strains, locus YKR001C, strain vps1, stronger effect = lower value 0.99 | S. cerevisiae deletion strains, locus YKR026C, strain gcn3, stronger effect = lower value 0.982 | S. cerevisiae deletion strains, locus YKR091W, strain srl3, stronger effect = lower value 1 | S. cerevisiae deletion strains, locus YLL001W, strain dnm1, stronger effect = lower value 0.943 | S. cerevisiae deletion strains, locus YLL041C, strain sdh2, stronger effect = lower value 0.976 | S. cerevisiae deletion strains, locus YLR058C, strain SHM2, stronger effect = lower value 1 | S. cerevisiae deletion strains, locus YLR102C, strain apc9, stronger effect = lower value 1.01 | S. cerevisiae deletion strains, locus YLR268W, strain sec22, stronger effect = lower value 0.912 | S. cerevisiae deletion strains, locus YLR330W, strain CHS5, stronger effect = lower value 1.01 | S. cerevisiae deletion strains, locus YLR342W, strain FKS1 (second series), stronger effect = lower value 0.962 | S. cerevisiae deletion strains, locus YLR342W, strain FKS1, stronger effect = lower value 0.938 | S. cerevisiae deletion strains, locus YLR357W, strain rsc2, stronger effect = lower value 0.984 | S. cerevisiae deletion strains, locus YLR370C, strain arc18, stronger effect = lower value 0.993 | S. cerevisiae deletion strains, locus YLR371W, strain rom2, stronger effect = lower value 1.01 | S. cerevisiae deletion strains, locus YLR384C, strain iki3, stronger effect = lower value 1.01 | S. cerevisiae deletion strains, locus YLR418C, strain cdc73, stronger effect = lower value 0.871 | S. cerevisiae deletion strains, locus YML016C, strain PPZ1, stronger effect = lower value 0.996 | S. cerevisiae deletion strains, locus YML032C, strain rad52, stronger effect = lower value 0.935 | S. cerevisiae deletion strains, locus YML124C, strain tub3, stronger effect = lower value 1.01 | S. cerevisiae deletion strains, locus YMR078C, strain ctf18, stronger effect = lower value 0.994 | S. cerevisiae deletion strains, locus YMR125W, strain sto1, stronger effect = lower value 1.01 | S. cerevisiae deletion strains, locus YMR129W, stronger effect = lower value 0.957 | S. cerevisiae deletion strains, locus YMR223W, strain ubp8, stronger effect = lower value 0.94 | S. cerevisiae deletion strains, locus YMR231W, strain pep5, stronger effect = lower value 1.01 | S. cerevisiae deletion strains, locus YMR263W, strain SAP30, stronger effect = lower value 0.973 | S. cerevisiae deletion strains, locus YNL067W, strain RPL9B, stronger effect = lower value 0.956 | S. cerevisiae deletion strains, locus YNL128W, strain TEP1, stronger effect = lower value 1.02 | S. cerevisiae deletion strains, locus YNL153C, strain GIM3, stronger effect = lower value 0.982 | S. cerevisiae deletion strains, locus YNL209W, strain ssb2, stronger effect = lower value 0.976 | S. cerevisiae deletion strains, locus YNL233W, strain BNI4, stronger effect = lower value 0.974 | S. cerevisiae deletion strains, locus YNL248C, strain rpa49, stronger effect = lower value 0.942 | S. cerevisiae deletion strains, locus YNL250W, strain rad50, stronger effect = lower value 0.985 | S. cerevisiae deletion strains, locus YNL271C, strain bni1, stronger effect = lower value 0.985 | S. cerevisiae deletion strains, locus YNL298W, strain CLA4, stronger effect = lower value 0.912 | S. cerevisiae deletion strains, locus YNL322C, strain KRE1 (second series), stronger effect = lower value 0.985 | S. cerevisiae deletion strains, locus YNL322C, strain KRE1, stronger effect = lower value 1.01 | S. cerevisiae deletion strains, locus YNR049C, strain mso1, stronger effect = lower value 1 | S. cerevisiae deletion strains, locus YNR052C, strain pop2, stronger effect = lower value 0.938 | S. cerevisiae deletion strains, locus YOL006C, strain TOP1, stronger effect = lower value 0.769 | S. cerevisiae deletion strains, locus YOL012C, strain htz1 1.31 | S. cerevisiae deletion strains, locus YOL147C, strain pex11, stronger effect = lower value 0.997 | S. cerevisiae deletion strains, locus YOR061W, strain CKA2, stronger effect = lower value 0.984 | S. cerevisiae deletion strains, locus YOR069W, strain VPS5, stronger effect = lower value 0.999 | S. cerevisiae deletion strains, locus YOR070C, strain gyp1, stronger effect = lower value 0.942 | S. cerevisiae deletion strains, locus YOR080W, strain dia2, stronger effect = lower value 0.974 | S. cerevisiae deletion strains, locus YOR083W, strain WHI5, stronger effect = lower value 0.899 | S. cerevisiae deletion strains, locus YOR136W, strain idh2, stronger effect = lower value 0.996 | S. cerevisiae deletion strains, locus YOR144C, strain elg1, stronger effect = lower value 1.01 | S. cerevisiae deletion strains, locus YOR265W, strain rbl2, stronger effect = lower value 0.966 | S. cerevisiae deletion strains, locus YOR270C, strain vph1, stronger effect = lower value 0.792 | S. cerevisiae deletion strains, locus YOR290C, strain snf2, stronger effect = lower value 0.953 | S. cerevisiae deletion strains, locus YOR316C, strain cot1, stronger effect = lower value 1.01 | S. cerevisiae deletion strains, locus YPL055C, strain LGE1, stronger effect = lower value 0.979 | S. cerevisiae deletion strains, locus YPL078C, strain atp4, stronger effect = lower value 0.895 | S. cerevisiae deletion strains, locus YPL106C, strain sse1, stronger effect = lower value 0.93 | S. cerevisiae deletion strains, locus YPL240C, strain hsp82, stronger effect = lower value 0.971 | S. cerevisiae deletion strains, locus YPL241C, strain CIN2, stronger effect = lower value 0.998 | S. cerevisiae deletion strains, locus YPR119W, strain clb2, stronger effect = lower value 1 | S. cerevisiae deletion strains, locus YPR141C, strain kar3, stronger effect = lower value 0.994 | S. cerevisiae deletion strains, locus YPR163C, strain tif3, stronger effect = lower value 1.02 | S. cerevisiae deletion strains, locus YPR167C, strain met16, stronger effect = lower value 0.987 | S. cerevisiae deletion strains, strain wtn01, stronger effect = lower value 0.959 | S. cerevisiae strains, strain wild type, stronger effect = lower value 0.995
active: S. cerevisiae deletion strains, locus YKL009W, strain mrt4, stronger effect = lower value 0.871 | S. cerevisiae deletion strains, locus YLL026W, stronger effect = lower value 0.862 | S. cerevisiae deletion strains, locus YLR027C, strain aat2, stronger effect = lower value 0.829 | S. cerevisiae deletion strains, locus YLR039C, strain RIC1, stronger effect = lower value 0.6 | S. cerevisiae deletion strains, locus YLR221C, strain rsa3, stronger effect = lower value 0.828 | S. cerevisiae deletion strains, locus YLR258W, strain gsy2, stronger effect = lower value 0.902 | S. cerevisiae deletion strains, locus YLR262C, strain YPT6 (second series), stronger effect = lower value 0.396 | S. cerevisiae deletion strains, locus YLR262C, strain YPT6, stronger effect = lower value 0.575 | S. cerevisiae deletion strains, locus YLR320W, strain mms22, stronger effect = lower value 0.868 | S. cerevisiae deletion strains, locus YML120C, strain ndi1, stronger effect = lower value 0.733 | S. cerevisiae deletion strains, locus YMR058W, strain fet3, stronger effect = lower value 0.864 | S. cerevisiae deletion strains, locus YMR205C, strain PFK2, stronger effect = lower value 0.844 | S. cerevisiae deletion strains, locus YMR307W, strain GAS1, stronger effect = lower value 0.592 | S. cerevisiae deletion strains, locus YNL071W, strain lat1, stronger effect = lower value 0.786 | S. cerevisiae deletion strains, locus YNL307C, strain MCK1, stronger effect = lower value 0.877 | S. cerevisiae deletion strains, locus YOR001W, strain rrp6, stronger effect = lower value 0.808 | S. cerevisiae deletion strains, locus YOR106W, strain vam3, stronger effect = lower value 0.804 | S. cerevisiae deletion strains, locus YOR184W, strain ser1, stronger effect = lower value 0.761 | S. cerevisiae deletion strains, locus YPL051W, strain arl3, stronger effect = lower value 0.849
